The source of these data is PubChem BioAssay (Tox21).

Molecules are shown by their SMILES. Values joined by “and” are separate entries in the source; they are usually repeats but may differ in a detail not shown here. Identical values can stand only once. Results filed as inconclusive are left out. Some structures have more than one record in an assay (separate samples or runs), and their calls can disagree. Active and inactive are the calls of the source. Unless noted, calls come from the whole dose curve; as a rule, active = well fitted curve in the direction sought with a large enough effect in the repeat runs; inconclusive = weak or mixed curves; inactive = no such curve, though single readings can be large; an effect the other way counts as inactive or inconclusive.

Assay [1] can be described thus: qHTS assay for small molecule agonists of the p53 signaling pathway (AID 651631; calls by dose curve; note: nearly all actives have a fitted effect of over 15% in size). An outline of the steps:
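Stably transfected HCT-116 cells (beta-lactamase behind p53 response elements) get compounds after a 5 h settling period; 16 h later at 37 °C, FRET substrate is loaded and fluorescence read after 2 h.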

Assay [2] in a line: qHTS assay for small molecule agonists of the p53 signaling pathway - cell viability (AID 651633; calls by dose curve; note: nearly all actives have a fitted effect of over 30% in size; note: potency is the fitted concentration of half-maximal effect). An outline of the steps:
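p53RE-bla cells, seeded at 4,000 per well and rested 5 h at 37 C/5% CO2, received compounds in DMSO for 16 h at 37 C. CellTiter-Glo was then added, and luminescence was read after 30 min at room temperature to gauge cytotoxicity.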
(In general: In qHTS, concentration-response curves come from the screen itself.)

Assay [3] in a line: qHTS assay for small molecules that induce genotoxicity in human embryonic kidney cells expressing luciferase-tagged ATAD5 - cell viability (AID 651634; calls by dose curve; note: nearly all actives have a fitted effect of over 25% in size). The method in brief: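 Here HEK293T cells with the ATAD5 luciferase reporter are incubated with test compounds for 15.5 hr, and cytotoxicity is then gauged by measuring protease activity in live cells using fluorescence.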
Assay [4] can be described thus: qHTS assay for small molecule disruptors of the mitochondrial membrane potential - cell viability (AID 720634; calls by dose curve;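 note: human HepG2 liver cancer cells; series mostly up to about 83 µM; nearly all actives have a fitted effect of over 20% in size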). An outline of the steps:
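Viability of HepG2 cells is scored from ATP content by luminescence; cells are exposed to compound for 1 hr at 37 C and 5% CO2, then dosed with m-MPI dye before the CellTiter-Glo reagent.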

The nature of assay [5]: qHTS assay for small molecule disruptors of the mitochondrial membrane potential (AID 720635). Note: potency is the fitted concentration of half-maximal effect. An outline of the steps:
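HepG2 cells (2,000/well) attached overnight at 37C, then took compound for 1 hr at 37C, 5% CO2. Mito-MPS dye was added for 30 min; fluorescence was read at 490/535 nm (monomers) and 540/590 nm (aggregates).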

Assay [6] can be described thus: qHTS assay to test for compound auto fluorescence at 590 nm (red) in HepG2 cells (AID 720674). An outline of the steps:
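Intrinsic compound fluorescence in the red window (Ex/Em 540/590 nm) is measured in attached HepG2 cells exposed for 1 hr, DMSO vehicle as baseline, benchmarked to Rose Bengal sodium.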

Assay [7] in a line: qHTS assay to test for compound auto fluorescence at 535 nm (green) in HepG2 cells (AID 720675).
Assay [8] is described as follows: qHTS assay to test for compound auto fluorescence at 460 nm (blue) in HEK293 cells (AID 720678). An outline of the steps: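 Measured: blue fluorescence (Ex 405/Em 460 nm) of compound-treated HEK293 cells, incubated overnight at 37C with 5% CO2 and scaled to triamterene equivalents.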
Assay [9] can be described thus: qHTS assay to test for compound auto fluorescence at 590 nm (red) in HEK293 cells (AID 720679). The method in brief: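 Using HEK293 cells at 2,000 per well, the screen added 23 nL of each compound after cell attachment and incubated overnight (37C, 5% CO2). The plate reader then captured red-label fluorescence, Ex/Em 540/590nm.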
Assay [10] is described as follows: qHTS assay to test for compound auto fluorescence at 535 nm (green) in HEK293 cells (AID 720680).
The nature of assay [11]: qHTS assay to test for compound auto fluorescence at 460 nm (blue) in HEK293 cell free culture (AID 720681). An outline of the steps:
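Test compounds were pinned into cell-free culture medium (DMEM with 10% FBS) and fluorescence was read directly at Ex/Em 405/460 nm. Signals were expressed as fluorescence equivalents of triamterene, with DMSO vehicle as control.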

Assay [12] in a line: qHTS assay to test for compound auto fluorescence at 535 nm (green) in HEK293 cell free culture (AID 720682). An outline of the steps: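 Using fluorescein as calibrant, autofluorescence was quantified at 485/535 nm in cell-free DMEM containing 10% FBS after pintool addition of compound or vehicle.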
A short description of assay [13]: qHTS assay to test for compound auto fluorescence at 590 nm (red) in HEK293 cell free culture (AID 720683). The method in brief: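 Tox21 10K library compounds were pinned into cell-free DMEM with 10% FBS and fluorescence was read at excitation 540 nm. Activity is expressed as Rose Bengal sodium equivalency.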
Assay [14] is described as follows: qHTS assay to test for compound auto fluorescence at 590 nm (red) in HepG2 cell free culture (AID 720684). The method in brief:
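Readout: intrinsic compound fluorescence at 590 nm emission after 540 nm excitation, scaled to Rose Bengal sodium. Matrix was cell-free MEM with 10% FBS; DMSO vehicle wells served as control.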

Assay [15] is described as follows: qHTS assay to test for compound auto fluorescence at 460 nm (blue) in HepG2 cell free culture (AID 720685). An outline of the steps:
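Cell-free plates of MEM plus 10% FBS received 23 nL compound or DMSO vehicle; blue-channel (405/460 nm) intensity scored against triamterene as reference fluorophore.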

The nature of assay [16]: qHTS assay to test for compound auto fluorescence at 535 nm (green) in HepG2 cell free culture (AID 720686).
For assay [17], the target named is Glucocorticoid receptor (Homo sapiens) (UniProt P04150). The experiment in a line: qHTS assay to identify small molecule antagonists of the glucocorticoid receptor (GR) signaling pathway (AID 720692; active = well fitted inhibition curve with a large enough effect in the signal ratio in the repeat runs, not every such curve was filed as active; the % refers to the signal ratio). The method in brief: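 In a 1536-well cell format, compounds were added 4 h after seeding GR-bla HeLa cells, together with dexamethasone at 5 nM final; reporter activity was measured by FRET-substrate fluorescence following 18 h at 37 C.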
Sequence of Glucocorticoid receptor (Homo sapiens) (P04150 whole entry, looked up): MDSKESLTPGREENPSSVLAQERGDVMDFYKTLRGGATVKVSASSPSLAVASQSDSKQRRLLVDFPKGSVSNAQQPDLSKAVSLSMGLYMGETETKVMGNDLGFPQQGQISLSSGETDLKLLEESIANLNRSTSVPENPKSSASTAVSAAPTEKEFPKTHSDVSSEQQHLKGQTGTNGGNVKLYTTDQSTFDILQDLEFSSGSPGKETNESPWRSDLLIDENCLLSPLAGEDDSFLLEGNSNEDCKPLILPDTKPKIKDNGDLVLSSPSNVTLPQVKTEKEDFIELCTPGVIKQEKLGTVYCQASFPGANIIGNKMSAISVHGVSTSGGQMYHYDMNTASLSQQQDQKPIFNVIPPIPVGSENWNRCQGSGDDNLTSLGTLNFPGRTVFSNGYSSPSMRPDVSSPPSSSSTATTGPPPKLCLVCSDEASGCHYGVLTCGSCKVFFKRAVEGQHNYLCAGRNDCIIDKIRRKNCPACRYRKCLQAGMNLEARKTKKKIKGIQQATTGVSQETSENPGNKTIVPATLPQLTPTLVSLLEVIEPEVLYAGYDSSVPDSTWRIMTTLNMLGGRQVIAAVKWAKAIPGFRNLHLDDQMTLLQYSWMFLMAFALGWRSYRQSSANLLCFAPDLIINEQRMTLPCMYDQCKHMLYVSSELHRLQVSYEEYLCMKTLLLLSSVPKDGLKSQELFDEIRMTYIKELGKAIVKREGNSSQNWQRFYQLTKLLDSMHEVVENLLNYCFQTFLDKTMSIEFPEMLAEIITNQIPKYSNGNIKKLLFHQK

The nature of assay [18]: qHTS assay for small molecules that induce genotoxicity in human embryonic kidney cells expressing luciferase-tagged ATAD5 (AID 651632). Note: nearly all actives have a fitted effect of over 15% in size. The method in brief:
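DMSO vehicle served as the control. HEK293T reporter cells, 16 hr at 37C, then 30 min Amplite at room temperature; ATAD5 induction is measured as luciferase activity.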

The target of assay [19] is Glucocorticoid receptor (Homo sapiens) (UniProt P04150). The assay can be described thus: qHTS assay to identify small molecule agonists of the glucocorticoid receptor (GR) signaling pathway (AID 720691; active = well fitted activation curve with a large enough effect in the signal ratio in the repeat runs, not every such curve was filed as active; the % refers to the signal ratio). The method in brief: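 Compounds in DMSO, alongside positive controls, were added to GR-bla HeLa reporter cells and incubated 18 h at 37 C; GRE-driven beta-lactamase was detected by fluorescence after 2 h with FRET substrate at room temperature.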

Assay [20] can be described thus: qHTS assay to test for compound auto fluorescence at 460 nm (blue) in HepG2 cells (AID 720687). The method in brief:
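Cells (2,000/well in MEM with 10% FBS) attached overnight at 37 C, then were exposed to compound or DMSO for 1 hr at 37 C, 5% CO2. Fluorescence read at Ex/Em 405/460 nm, expressed as triamterene-equivalent signal.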

`COc1ccc2c(C(=O)c3ccc(Cl)cc3)c(C)n(CC(=O)O)c2c1`: the Potency entry in [1], in [2], in [3], in assay [4], in [5] and in assay [17] was “inactive” each time. Further, the compound was called inactive in assay [6], in assay [7], in assay [8], in [9], in [10] and in assay [11]. The call in assay [12], in [13], in [14], in assay [15] and in assay [16] was inactive.

In the case of `CC(Cc1ccccc1)NCCn1cnc2c1c(=O)n(C)c(=O)n2C` (stereo not given), the result in assay [18], in [6], in assay [7], in assay [8], in [9] and in assay [10] was inactive. In addition, the outcome in assay [11], in assay [12], in assay [13], in assay [14] and in assay [15] was inactive. In addition, the Potency entry in assay [2], in assay [3], in assay [4], in assay [5] and in assay [19] was “inactive” throughout.

Regarding `CON(C)C(=O)Nc1ccc(Br)cc1`, the Potency entry in [1], in assay [2], in [3], in assay [4] and in [19] was “inactive” in each case. Moreover, the result in assay [6], in assay [7], in assay [9], in assay [10], in [11] and in assay [12] was inactive. Moreover, the outcome in assay [13], in assay [14], in assay [15], in assay [16] and in [20] was inactive.

For the compound `Cn1c(CCCC(=O)O)nc2cc(N(CCCl)CCCl)ccc21`, the result in assay [18], in assay [6], in assay [7], in assay [8], in assay [9] and in assay [10] was inactive. For the same compound, the compound was called inactive in assay [11], in assay [12], in assay [13], in assay [15] and in [20]. In addition, the Potency result in [2], in [3], in [4], in assay [5] and in assay [19] was “inactive” each time.

Turning to `CCOC1Oc2ccc(OS(C)(=O)=O)cc2C1(C)C` (stereo not given), the call in [18], in assay [6], in assay [7], in assay [8], in [9] and in [10] was inactive. Further, the result in assay [11], in assay [12], in assay [14], in [15] and in [16] was inactive. In addition, the Potency result in assay [2], in assay [3], in assay [4] and in [5] was “inactive” each time.

With `CC(C)(C)c1cc(O)ccc1O`, the Potency result in assay [1], in [4] and in [19] was “inactive” in each case. In addition, the Potency result was “inactive and 29.8 µM (active)” in assay [2]; “inactive and 22.1 µM (active)” in assay [5]. The call in assay [6], in assay [7], in assay [8], in assay [9], in assay [10] and in [11] was inactive. The outcome in assay [12], in assay [13], in assay [14], in assay [15] and in assay [20] was inactive.

For `Oc1ccc(Cc2ccc(O)cc2)cc1`, the Potency entry in assay [1], in assay [2], in assay [3], in assay [4], in [19] and in [17] was “inactive” each time. In assay [5], the Potency is 54.9 µM (active). Further, the compound was classed as inactive in assay [6], in assay [7], in assay [8], in assay [9], in assay [10] and in assay [11]. For the same compound, the outcome in [12], in assay [13], in [14], in assay [15] and in assay [20] was inactive.

Regarding `Clc1ccc(C(Cl)(Cl)Cl)cn1`, the Potency result in [1], in assay [2], in assay [3], in [4] and in assay [19] was “inactive” each time. Moreover, the result in assay [6], in [7], in [8], in assay [9], in [10] and in assay [11] was inactive. The compound was called inactive in assay [12], in assay [13], in assay [14], in [15], in assay [16] and in [20].

Regarding `CN(C)CCc1c[nH]c2cccc(OP(=O)(O)O)c12`, the call in assay [18], in assay [6], in assay [7], in [8], in assay [9] and in [10] was inactive. Further, the result in assay [11], in assay [12], in assay [14], in assay [15] and in assay [20] was inactive. Further, the Potency entry in assay [2], in assay [3], in assay [4] and in assay [5] was “inactive” throughout.

As for `CC1NCCOC1c1ccccc1` (stereo not given), the outcome in [18], in assay [6], in assay [7], in assay [8], in [9] and in assay [10] was inactive. Also, the compound was classed as inactive in assay [11], in [12], in [14], in assay [15], in assay [16] and in assay [20]. Moreover, the Potency entry in assay [2], in assay [3], in assay [4] and in [5] was “inactive” each time.

Regarding `Cl/C=C/CCl`, the Potency entry in [1], in assay [2], in assay [3], in [4], in [5] and in assay [19] was “inactive” throughout. For the same compound, the result in assay [6], in assay [7], in [8], in assay [9], in assay [10] and in assay [11] was inactive. Besides, the result in assay [12], in assay [14], in assay [15] and in assay [16] was inactive.

As to `O=P(O)(O)c1ccccc1`, the compound was called inactive in [18], in assay [6], in assay [7], in assay [8], in assay [9] and in [10]. For the same compound, the result in [11], in [12], in assay [14], in [15], in assay [16] and in [20] was inactive. Also, the Potency entry in assay [2], in [3], in assay [4] and in [5] was “inactive” throughout.

Turning to `ClCOCCl`, the compound was called inactive in [18], in assay [6], in assay [7], in assay [8], in assay [9] and in assay [10]. Moreover, the outcome in assay [11], in assay [12], in assay [14], in assay [15], in assay [16] and in assay [20] was inactive. In addition, the Potency result in [2], in assay [3], in assay [4], in assay [5] and in assay [19] was “inactive” each time.

`CCCCS(=O)(=O)Cl`: the compound was classed as inactive in [18], in assay [6], in assay [7], in assay [8], in [9] and in assay [10]. For the same compound, the outcome in assay [11], in assay [12], in [13], in [14], in [15] and in assay [16] was inactive. The compound was called inactive in [20]. Further, the Potency entry in assay [2], in assay [3], in assay [4], in assay [5] and in assay [19] was “inactive” throughout.

Consider `CCCN1CCC[C@@H]2Cc3nc(N)ncc3C[C@H]21`, for which the result in [18], in assay [6], in assay [7], in assay [8], in [9] and in assay [10] was inactive. For the same compound, the compound was called inactive in assay [11], in assay [12], in assay [13], in assay [14], in assay [15] and in assay [16]. Further, in assay [20], the compound was classed as inactive. The Potency entry in assay [2], in assay [3] and in [4] was “inactive” in each case.
